Screens deposited in PubChem by National Center for Advancing Translational Sciences (NCATS).
ELG1 DNA repair = blocks ELG1-dependent DNA repair in HEK293T cells | hit rate 2.3% among 330,000 | HEK293T ELG1-luciferase reporter, luminescence, 16 h; DNA damage induced by 5-fluorouridine | Potency, µM (series often up to 46.1 µM), for the others: top-dose activity change, negative = inhibition, actives largely listed as inhibitors; also: potency is read from the fitted curve at half-maximal effect; nearly all actives have a fitted effect of over 55% in size
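Luminescence from the luciferase reporter, measured 30 min after ONE-Glo reagent at room temperature, was the read-out. Beforehand, 2,000 cells per well were exposed for 16 hr at 37 °C to 5-fluorouridine together with compound or vehicle.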
IL-1B inflam inh = inflammasome signaling inhibition, IL-1 beta readout. AID 743279. activity change, % at 57.5 µM. hit rate 4.7% among 360,000. THP-1 LPS/ATP IL-1B secretion, AlphaLISA, 16 h; active compounds read low; in the data active = activity change below about -50%; inconclusive = mostly about -30% to -49%
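Secreted IL-1B measured by AlphaLISA bead assay after 16 h compound exposure of THP-1 cells; compounds (final up to 57.5 uM) added 1 h before LPS (250 ng/mL) and ATP (1.25 mM) stimulation; lower signal means less secretion.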
TDP1 cell CPT = growth inhibition of DT40 Tdp1-/-;hTDP1 cells with camptothecin (screen for TDP1 inhibitors). hit rate 12% among 420,000. Potency, µM (highest dose often 46.2 µM), for inactives: top-dose activity change, negative = growth inhibition, usual class: inhibitors. chicken DT40 Tdp1-/-;hTDP1 cells + 20 nM CPT, ATP luminescence, 48 h. AID 686979; also: potency is read from the fitted curve at half-maximal effect; nearly all actives have a fitted effect of over 55% in size
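Cell growth measured by CellTiter-Glo luminescence after a minimum 48 h, 37 C compound exposure with 20 nM CPT in Tdp1-knockout DT40 cells stably expressing hTDP1, seeded 400/well; qHTS titration format.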
TDP1 block = TDP1 (human) enzyme inhibition; Potency, µM (doses to about 130 µM), for the others: at the highest dose activity change, negative = inhibition, most hits filed as inhibitors; recombinant TDP1, AlphaScreen DNA substrate cleavage; hit rate 0.28% among 350,000; Q9NUW8; also: potency is read from the fitted curve at half-maximal effect; nearly all actives have a fitted effect of over 40% in size
Target sequence (Q9NUW8 whole entry, looked up): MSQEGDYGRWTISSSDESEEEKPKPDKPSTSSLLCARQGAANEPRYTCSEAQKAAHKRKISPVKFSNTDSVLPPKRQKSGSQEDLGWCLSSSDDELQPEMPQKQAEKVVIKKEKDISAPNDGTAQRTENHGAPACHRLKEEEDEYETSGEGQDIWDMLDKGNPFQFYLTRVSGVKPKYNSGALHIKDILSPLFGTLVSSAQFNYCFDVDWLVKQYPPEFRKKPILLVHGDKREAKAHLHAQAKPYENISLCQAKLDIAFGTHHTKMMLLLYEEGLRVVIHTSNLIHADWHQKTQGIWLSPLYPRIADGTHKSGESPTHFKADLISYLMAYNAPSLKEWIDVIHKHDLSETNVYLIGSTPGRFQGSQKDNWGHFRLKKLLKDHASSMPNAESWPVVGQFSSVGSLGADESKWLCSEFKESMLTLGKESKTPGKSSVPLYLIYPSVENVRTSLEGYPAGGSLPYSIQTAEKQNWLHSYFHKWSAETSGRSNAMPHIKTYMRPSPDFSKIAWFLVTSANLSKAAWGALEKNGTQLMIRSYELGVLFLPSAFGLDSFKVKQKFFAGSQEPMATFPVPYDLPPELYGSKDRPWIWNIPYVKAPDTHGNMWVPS
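E. coli-derived human Tdp1, 1 nM final. Cpd preinc 15 min RT; substrate 15 nM final, 5 min RT; AS bead mix 10 ug/ml final, 10 min RT. Signal loss = tyrosine-FITC cleavage. No-enzyme wells = max signal.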
Giardia killer = kills Giardia lamblia. hit rate 0.15% among 340,000. Giardia lamblia trophozoite viability. AID 540267. activity change, % at 7.66 µM, hits read low; in the data active = activity change below about -80%; inconclusive = between about -30% and that limit;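 also: parasites exposed to compound for two days anaerobically before the ATP read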
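Giardia trophozoites, 100 cells per well, were exposed to compounds for 48 hrs at 37 deg C under anaerobic conditions; viability was then read as ATP content by bioluminescence after 15-30 min at room temperature.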
DT40 TDP1 no CPT = qHTS for Inhibitors of human tyrosyl-DNA phosphodiesterase 1 (TDP1): qHTS in cells in absence of CPT | DT40 Tdp1-/- hTDP1 cells, no CPT, ATP luminescence, 48 h | Potency, µM (titrated, usually from 46.2 µM), inactives show top-dose activity change, negative = growth inhibition, hits mostly inhibitors | hit rate 15% among 420,000 | AID 686978, 2013; also: potency is read from the fitted curve at half-maximal effect; nearly all actives have a fitted effect of over 55% in size
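Cells were dispensed at 400 per well, compounds added by pin tool, plates incubated ≥48 hr at 37 °C, then CellTiter-Glo added for 30 min at room temperature before luminescence reading. Line: DT40 Tdp1-/- complemented with hTDP1; camptothecin omitted.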
Active calls of the source: *; ? = inconclusive; . = no result shown; ! = not confirmed by another sample; [ ] = another dose, or the depositor's remark. A selection: hits, their analogues and other compounds. The true share with any hit is near 19%. Unless noted, calls follow the shape of the dose curve; as a rule, active = well fitted curve in the direction sought with a large enough effect; inconclusive = small, poorly fitted or top-dose-only effect, or another doubt; inactive = no such curve, though single readings can be large; an effect the other way counts as inactive or inconclusive. % is scaled to controls: 0 for no effect and ±100 for the full control effect.

SMILES	ELG1 DNA repair	IL-1B inflam inh	TDP1 cell CPT	TDP1 block	Giardia killer	DT40 TDP1 no CPT
COc1cccc2c1Oc1ncccc1N(C(=O)CCC(=O)NC(C)C)C2	.	.	-6%	0%	.	4%
CCOCCCn1c(=S)[nH]c2cc(C(=O)NCCc3ccccc3)ccc2c1=O	24%	23	?	3%	9	6%
O=C(COc1ccc(Br)cc1)NC1CC1	?	-16	-23%	3%	9	-8%
COc1ccc(N2CCN(C(=O)COC(=O)c3cnccn3)CC2)cc1	13%	7	-2%	.	-5	-11%
COc1ccc(C(CCNCc2ccc(OC(C)C)cc2)C(C)C)cc1 (centres undefined)	-17%	.	4.6µM*	3%	-9	6.5µM*
COc1ccc(-n2nnnc2SCC(=O)Nc2ccc3c(c2)OCCO3)c(OC)c1	21µM*	7	13µM*	0%	14	23µM*
N#Cc1c(-c2ccccc2)nc(SCc2nc(N)nc(N3CCCCC3)n2)[nH]c1=O	-6%	0	12µM*	2%	-6	?
Nc1ccc(-c2nc3ccccc3[nH]2)cc1	?	-5	-5%	1%	-7	-20%
CN1C/C(=C/c2ccsc2)C(=O)/C(=C/c2ccsc2)C1	?	-94*	10µM*	3%	-4	13µM*
N#C/C(=C\c1c[nH]c2ccccc12)C(=O)NC1CCCC1	?	0	16µM*	4%	31	16µM*
COC(=O)c1ccc(N)c(N=CC2=C(O)CC(C)(C)CC2=O)c1	?	4	2%	8%	2	?
CCCNC(=O)COc1ccccc1[N+](=O)[O-]	?	23	11%	3%	4	-5%
Cc1ccc(NC(=O)c2cc3nc(-c4ccc5c(c4)OCO5)cc(C(F)(F)F)n3n2)cc1Cl	.	.	-4%	3%	.	-9%
N#Cc1ccc(C(C(=O)NC2CCCCC2)n2c(=O)c(-c3cc4ccccc4[nH]3)nc3ccccc32)cc1 (centres undefined)	.	-2	15µM*	.	.	15µM*
Cc1cc(/C=C(\C#N)C(N)=O)c(C)n1-c1ccc(N2CCOCC2)c([N+](=O)[O-])c1	23µM*	0	23µM*	7%	0	23µM*
CCOC(=O)C1C(C)=CC(=O)CC1c1ccco1 (centres undefined)	-11%	-3	-11%	-6%	12	?
FC(F)(F)c1nnc(N2CCN(c3ccc(Cl)cc3)CC2)s1	0%	?	0%	.	-6	-6%
O=C1/C(=C/c2cccnc2)SC(=S)N1c1ccc(O)cc1	15%	-99*	-24%	.	-13	?
CC(=O)N1N=C(c2ccc(C)cc2)CC1c1ccco1 (centres undefined)	?	-20	-27%	0%	-1	?
O=C(NC(=S)Nc1cccc(Cl)c1Cl)C1CC1	?	77	13µM*	1%	7	?
CCOc1ccc2nc(SCC(=O)NCc3ccc(OC)c(OC)c3)[nH]c2c1	?	-7	15µM*	-1%	3	?
Cc1nc(SCc2ccc(O)c([N+](=O)[O-])c2)n[nH]1	3%	8	?	-2%	-23	-17%
CCOC(=O)c1oc2ccccc2c1NC(=O)c1cccc(OC)c1	?	-19	13µM*	.	-2	18µM*
COC(=O)/C(C#N)=C/c1c(Oc2cccc(C)c2)nc2ccccn2c1=O	-2%	-7	-5%	4%	-12	-39%
O=C(Nc1ccc(Br)cc1)C1CCN(C(=O)c2ccco2)CC1	-14%	16	-7%	11%	4	-28%
